Out of some 2,300 compounds screened, about 1,700 (74%) were called active. The set was probably picked from earlier hits. The list shows a part of the results. Entries with a potency or affinity are not part of this list. A number with no mark means an inactive call. The rule behind the calls is not given here.
Assay: Mycobacterium tuberculosis H37Rv growth inhibition, no glycerol, confirmatory dose response (AID 449764);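 note: growth read after 7 days of incubation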
Conditions: series mostly up to 100 µM; inhibition: at the top concentration

| SMILES | inhibition [%] |
| --- | --- |
| C=CCn1c(Cc2cccs2)nnc1SCC(=O)Nc1ccc(C(=O)OCC)cc1 | 0.82 |
| CCCCCCCC(=O)N/N=C(/C)c1c(O)cc(C)oc1=O | -9.85 |
| CN1CCN(CC/C=C2/c3ccccc3Sc3ccc(S(=O)(=O)N(C)C)cc32)CC1 | -1.39 |
| O=c1oc2cc(O)ccc2c2ccccc12 | -2.92 |
| CCCCCOc1ccc(N2C(=O)C3C4C=CC(C3C2=O)N(C)C4=O)cc1 (stereo unspecified) | -6.07 |
| O=c1c2cc(-c3ccccc3)sc2ncn1/N=C/c1ccco1 | 26.1 |
| O=C(NC1CCCCC1)C(c1ccc2ncccc2c1)N(Cc1ccco1)C(=O)c1ccc2c(c1)OCCO2 (stereo unspecified) | 4.79 |
| CCCCc1ccc(NC=C2C(=O)OC3(CCCCC3)OC2=O)cc1 | 1.5 |
| O=C(Nc1ccc(N2CCOCC2)c(Cl)c1)c1c(F)c(F)c(F)c(F)c1F | 16.1 |
| Cc1cc(N2CCCCC2)n2ncc(-c3ccc(Cl)cc3)c2n1 | 4.56 |
| CCSCc1nnc(SCC(=O)Nc2cccc(SC)c2)n1C | 0.62 |
| Cc1ccc(C(=O)N/N=C/C=C/c2ccccc2)cc1 | -6.65 |
| Cc1nn(Cc2ccccc2)c(C)c1C(=O)OCC(=O)c1cc(C)n(CC(F)(F)F)c1C | 2.72 |
| CCCCCC(=O)Nc1cccc2ccccc12 | 24.4 |
| Cc1cc(C)c2nc(N3CCCC(C(=O)N4CCN(c5ncccn5)CC4)C3)sc2c1 (stereo unspecified) | -1.73 |
| Cc1c(NC(=O)c2ccc([N+](=O)[O-])o2)cccc1-c1nc2ncccc2o1 | -10.9 |
| CCCCCOC(=O)Nc1nnc(CCCCC)s1 | -0.7 |
| C/C(CC(=O)Nc1ccc(C)c(Cl)c1)=N\NC(=O)Cc1cnc(N)s1 | 21.7 |
| Cc1ccc(N/N=C/C=C/c2ccco2)cc1 | 13.8 |
| CCOC(=O)N1CCN=C1SCc1ccc(C(F)(F)F)cc1 | 3.73 |
| O=C(CSc1nc2ccccc2[nH]1)N1c2ccccc2Sc2ccccc21 | 4.61 |
| CCOC(=O)Oc1ccc2oc(C)c(C(=O)OCCOC)c2c1 | 7.24 |

| SMILES | inhibition [%] |
| --- | --- |
| C=CC[N@@+]12CC[C@]34c5ccccc5N5/C=C6\C7N(/C=C(\C53)[C@@H](C[C@@H]41)/C(=C/CO)C2)c1ccccc1[C@@]71CC[N@@+]2(CC=C)C/C(=C\CO)[C@@H]6C[C@@H]12 (stereo partly specified) | 15.8 |
| CCOC(=O)c1c(CN2CCN(Cc3ccccc3)CC2)n(C)c2cc(Br)c(OC)cc12 | 2.08 |
| O=C1N[C@@H](Cc2ccccc2)C(=O)N2[C@H]3Nc4ccccc4[C@@]3([C@]34C[C@H]5C(=O)N[C@@H](Cc6ccccc6)C(=O)N5[C@H]3Nc3ccccc34)C[C@@H]12 | 27.3 |
| CCC(=O)c1coc2ccc(O)cc12 | 3.23 |
| CC(C)NCC(O)c1ccc(O)c(O)c1 (stereo unspecified) | -0.07 |
| CCc1ccc(-n2nc3cc(C)c(N)cc3n2)cc1 | 9.43 |
| CCOc1ccc(N2C(=O)CS/C2=C(\C(Cl)=C(Cl)Cl)[N+](=O)[O-])cc1 | -1.12 |
| CC(=O)c1c(C)n([O-])c2cc(F)c(F)cc2[n+]1=O | -9.5 |
| CCCCn1c(-c2ccc(C(C)(C)C)cc2)nc2cc3[nH]c(=O)c(C(C)C)nc3cc21 | 4.74 |
| Cc1nn(-c2ccccc2)c(N2CCCC2)c1/C=N/Nc1ccc(S(N)(=O)=O)cc1[N+](=O)[O-] | 14.3 |
| CC(=O)/C(=N\Nc1ccc(C)cc1)N1CCOCC1 | 1.57 |
| Cc1ccc(C(=O)CCC(=O)OCC(=O)Nc2c(C)nn(-c3ccccc3)c2C)cc1 | -6.34 |
| CCCCCn1c(CN2CCN(c3cccc(Cl)c3)CC2)nc2c1c(=O)[nH]c(=O)n2C | 11.1 |
| Cc1ccc(Sc2ccc(/C=C3/C(=O)NN(c4ccccc4)C3=O)o2)cc1 | -5.58 |
| CSc1cccc(N=C2C(=O)Nc3ccccc32)c1 | -2.79 |
| COc1cccc(C(=O)/C=C2\Sc3ccccc3N2C)c1 | 8.66 |
| Fc1ccc(-c2nnc(CSc3nnc(-c4cccs4)o3)o2)cc1 | 1.3 |
| CC/C(=C\C(=O)c1cccnc1)Nc1ccc(C)c(C)c1 | 10.2 |
| C=C(C)C1CC=C(C)/C(=N/NC(=O)CNc2ccc(OCC)cc2)C1 (stereo unspecified) | -7.09 |
| Cc1[nH]nc2nc3c(c(OC(=O)c4ccccc4)c12)c(=O)n(C)c(=O)n3C | -48 |
| O=C1CC(Nc2ccc3ccccc3c2)C(=O)N1Cc1ccccc1 (stereo unspecified) | -40.4 |
| O=C(COC(=O)C1CCN(c2ccc(C(F)(F)F)cn2)CC1)Nc1ccc(F)cc1[N+](=O)[O-] | 3.56 |

| SMILES | inhibition [%] |
| --- | --- |
| Cc1ccc(N=Nc2c(C)[nH]n(C(N)=S)c2=O)cc1 | 0.95 |
| O=C(Nc1cccc(C(F)(F)F)c1)c1ccc2nc(-c3ccco3)c(-c3ccco3)nc2c1 | -1.75 |
| Nc1cccc(-c2cc3ccccc3oc2=O)c1 | 0.03 |
| CC(C)c1nnc(NC(=O)CCC(=O)N2CCN(c3ccc(Cl)cc3)CC2)s1 | 18 |
| CCCC(=O)Nc1sc2c(c1C#N)CCCCC2 | -7.16 |
| O=[N+]([O-])c1ccc(COc2ccc(-c3[nH]ncc3-c3ccc(Cl)cc3)c(O)c2)cc1 | -5.46 |
| Cc1nc(S/C(=C/c2ccc(-c3ccc(Cl)cc3)o2)C(=O)O)n[nH]1 | 0.99 |
| Cc1ccc(NN=C2c3ccccc3-c3ccccc32)cc1 | -1.03 |
| CN1CCC(=NNC(=O)C(=O)Nc2ccccc2F)CC1 | -0.59 |
| O=C(Nc1cccc(-c2ccc(N3CCCCC3)nn2)c1)c1ccc(Br)o1 | 4.5 |
| CCOC(=O)c1sc(C)c2c(=O)n(CC(=O)c3ccc(Br)cc3)nnc12 | -0.02 |
| CCOC(=O)c1ccc(N2CC(O)=C(c3nc4ccccc4c(=O)[nH]3)C2=N)cc1 | 0.03 |
| Cc1ccc(-c2cccc(NC(=O)C3C4C=CC(C4)C3C(=O)O)c2)o1 (stereo unspecified) | 19.9 |
| CCN(CC)S(=O)(=O)c1cccc(NC(=O)Nc2cccc(C(F)(F)F)c2)c1 | 13.6 |
| CC1Nc2ncnc(N3CCN(c4ccccc4)CC3)c2N(Cc2ccc(Br)cc2)C1=O (stereo unspecified) | 2.31 |
| COc1cc2[nH]c3c(N4CCN(c5ccccn5)CC4)ncnc3c2cc1OC | 4.78 |
| Clc1ccc(CSc2ncn[nH]2)cc1 | 5.76 |
| COc1ccc(-c2ccnc3nc(N4CCN(c5ccccc5)CC4)nn23)cc1 | 9.15 |
| c1ccc(CCN2CN=C(Nc3nc4ccccc4o3)NC2)cc1 | -12.8 |
| Cc1ccc(NC(=O)COC(=O)c2ccc(=O)n(Cc3ccccc3)n2)cc1F | -2.62 |
| COc1cc(OC)nc(Oc2ccccc2C(=O)Oc2ccc(Cl)cc2)n1 | 5.33 |
| CCNc1nc(NC(C)(C)C)nc(N2CCCCC2)n1 | 6.41 |

| SMILES | inhibition [%] |
| --- | --- |
| O=C(CCCC(=O)OCC(=O)c1cccs1)Nc1ccc(Oc2ccccc2)cc1 | 10.8 |
| COc1ccc(N2COC3c4cccc5cccc(c45)C32)cc1 (stereo unspecified) | -0.43 |
| Brc1ccc(-c2ccc(/C=N/Nc3nncc(-c4ccccc4)n3)o2)cc1 | 11.6 |
| Cn1nnc(NC(=S)NC(=O)c2ccc(-c3ccc(Br)cc3)o2)n1 | 5.19 |
| Cc1ccc(N/C=C2\C(=O)C3(C)CCC2C3(C)C)cc1C (stereo unspecified) | 2.28 |
| Cc1cc(C(=O)N/N=C/c2ccc(-c3ccc([N+](=O)[O-])cc3Cl)o2)n[nH]1 | 14 |
| Cc1ccc(-c2cc(C(F)(F)F)n3nc(C(=O)NCCCn4ccnc4)cc3n2)cc1C | -1.7 |
| CCOC(=O)/C(=N\Nc1ccc(Br)cc1)N1CC(C)OC(C)C1 (stereo unspecified) | 12 |
| C=CCn1c(=O)/c(=C/c2ccc(Cl)cc2)s/c1=C(/C#N)c1nnc2n1CCCCC2 | -2.32 |
| Nc1ccc2c(c1)oc1ccccc12 | -7.66 |
| CCOC(=O)NNc1ccccc1 | 5.17 |
| CC1(CCc2ccccc2)NC(=S)N(c2ccc(Cl)cc2)N1 (stereo unspecified) | 10.4 |
| Cn1c(=O)c2[nH]c(-c3ccc(S(=O)(=O)O)cc3)nc2n(C)c1=O | 0.47 |
| Nc1ccc(Oc2ccc3c(c2)OCO3)cc1 | -3.59 |
| COc1ccc(NC2=C(C(C)=O)C(c3ccc4c(c3)OCO4)C(C(C)=O)C(C)(O)C2)cc1 (stereo unspecified) | -3.81 |
| Nc1ccc2c(c1)nnn2-c1ccccc1 | 5.99 |
| O=S(=O)(Nc1ccn(-c2ccccc2)n1)c1ccc(Br)cc1 | 9.63 |
| Cc1ccc(S(=O)(=O)c2nc(Nc3nccs3)sc2Cl)cc1 | -5.86 |
| O=C(CSc1nc2cc(Cl)ccc2o1)c1cccs1 | 0.59 |
| COC12C(COC(N)=O)C3=C(C(=O)C(C)=C(N)C3=O)N1CC1C2N1C (stereo unspecified) | -32.4 |
| Oc1ccc(Br)cc1/C=N/Nc1nc(N2CCCCC2)nc(N2CCOCC2)n1 | -9.39 |
| Nc1ccc(CCc2ccc(N)cc2)cc1 | -3.99 |

| SMILES | inhibition [%] |
| --- | --- |
| COc1cc(/C=N/N(C)c2ccccc2)cc(Cl)c1O | 1.6 |
| COc1cc2c(-c3ccc4[nH]ccc4c3)c(-c3ccc(C#N)cc3)oc(=O)c2cc1OC | 22.6 |
| O=C1NC(=O)/C(=C/c2ccc(-c3cccc([N+](=O)[O-])c3)o2)S1 | 2.2 |
| O=[N+]([O-])c1ccc(-c2ccc(/C=N/c3c(-c4ccco4)nc4ccccn34)o2)cc1 | 1.4 |
| O=[N+]([O-])c1ccc(-c2csc(NN=C3CCCC3)n2)cc1 | 1.6 |
| Nc1c(C(=O)Nc2ccc(Br)cc2)sc2nc(-c3ccco3)ccc12 | 2.28 |
| CCCCn1cnc2cc(NCc3cccc(OC)c3O)ccc21 | 24.5 |
| COc1ccc(NC(C#N)c2ccc(OC)cc2)cc1 (stereo unspecified) | 3.18 |
| Nc1ccn([C@@H]2O[C@H](CO)[C@@H](O)C2O)c(=O)n1 (stereo partly specified) | 0.82 |
| O=C(CSCC(=O)Nc1ccc2ccccc2c1)NCc1ccccc1 | -0.93 |
| Cn1ccnc1-c1nnn(-c2ccc(Cl)c(Cl)c2)n1 | -4.2 |
| CCOc1ccc(-n2c(-c3ccc(Br)cc3)c[n+]3c2CCCCC3)cc1 | 28.2 |
| c1ccc(Cn2nnc3c(N4CCc5ccccc5C4)ncnc32)cc1 | 10.7 |
| Cn1c(=O)c(C(=O)COC(=O)c2cc(C(F)(F)F)nc3c(C(F)(F)F)cccc23)c(N)n(CC2CC2)c1=O | -1.78 |
| Cc1cc(NC(=O)c2noc3c2CCCC3)nn1Cc1ccc(Cl)cc1 | -5.15 |
| Cc1ccc(NC(=O)/C(Cl)=C\c2ccccc2)cc1 | -8.13 |
| Nc1ccc2c(c1)Cc1ccccc1-2 | -1.21 |
| C/C=C(\C)C(=O)Nc1cccc(C2=NOC3(C2)C[C@H](C(N)=O)N(C(=O)c2cc([N+](=O)[O-])cc([N+](=O)[O-])c2)C3)c1 (stereo partly specified) | 20.7 |
